Laboratory results reported in PMC5540273 (PLoS ONE, 2017).

Assays:
Details in all cases: concentration: 1 μM, replicates: in singlicate; n = 1
LOK = tested on: T1, LOK
T1 construct: gene STK10

LRRK2 = tested on: LRRK2
LTK = tested on: LTK
LYN = tested on: LYN
LZK = tested on: T2, LZK
T2 construct: gene MAP3K13

MAK = tested on: MAK
MAP3K15 = tested on: MAP3K15
MAP3K1 = tested on: MAP3K1
MAP3K2 = tested on: MAP3K2
MAP3K3 = tested on: MAP3K3
MAP3K4 = tested on: MAP3K4
MAP4K2 = tested on: MAP4K2
MAP4K3 = tested on: MAP4K3
MAP4K4 = tested on: MAP4K4
MAP4K5 = tested on: MAP4K5
MAPKAPK2 = tested on: MAPKAPK2
MAPKAPK5 = tested on: MAPKAPK5
MARK1 = tested on: MARK1
MARK2 = tested on: MARK2
MARK3 = tested on: MARK3
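Also: KINOMEscan kinase panel screen.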

| SMILES | %Inh (LOK) [%] | %Inh (LRRK2) [%] | %Inh (LTK) [%] | %Inh (LYN) [%] | %Inh (LZK) [%] | %Inh (MAK) [%] | %Inh (MAP3K15) [%] | %Inh (MAP3K1) [%] | %Inh (MAP3K2) [%] | %Inh (MAP3K3) [%] | %Inh (MAP3K4) [%] | %Inh (MAP4K2) [%] | %Inh (MAP4K3) [%] | %Inh (MAP4K4) [%] | %Inh (MAP4K5) [%] | %Inh (MAPKAPK2) [%] | %Inh (MAPKAPK5) [%] | %Inh (MARK1) [%] | %Inh (MARK2) [%] | %Inh (MARK3) [%] |
| --- | --- | --- | --- | --- | --- | --- | --- | --- | --- | --- | --- | --- | --- | --- | --- | --- | --- | --- | --- | --- |
| Cc1nnc(-c2ccc3ncn(-c4ccc(S(C)=O)cc4)c3c2)o1 (centres unmarked) | 4 | 0 | 0 | 8 | 0 | 0 | 0 | 16 | 0 | 0 | 16 | 100 | 0 | 0 | 0 | 11 | 0 | 0 | 0 | 2 |
| O=C(Nc1n[nH]c2cc(-c3ccccc3F)ccc12)C1CC1 [SB-733371] | 1 | 0 | 0 | 0 | 0 | 0 | 32 | 0 | 0 | 22 | 29 | 16 | 0 | 43 | 18 | 0 | 10 | 0 | 29 | 0 |
| Cc1nc(N(C)[C@H]2CN(C(=O)CC#N)CC[C@H]2C)c2cc[nH]c2n1 | 0 | 0 | 0 | 0 | 0 | 9 | 0 | 10 | 10 | 7 | 12 | 1 | 0 | 0 | 0 | 0 | 10 | 9 | 0 | 0 |
| CN1C(=O)C(Nc2cc(Cl)c(O)c(Cl)c2)=C(c2ccc(Cl)cc2)C1=O [SB-404321] | 0 | 0 | 0 | 24 | 6 | 0 | 0 | 0 | 0 | 0 | 0 | 0 | 0 | 0 | 0 | 89 | 0 | 0 | 10 | 0 |
| O=C(NCCNc1ccnc(Nc2ccc(F)cc2)n1)Nc1ccc2c(c1)OCO2 [GSK1379882] | 0 | 0 | 0 | 0 | 0 | 30 | 0 | 1 | 0 | 0 | 24 | 0 | 0 | 0 | 0 | 0 | 0 | 0 | 0 | 0 |
| COC(=O)c1c(-c2ccccc2)c2cc(Br)ccc2c(=O)n1Cc1ccc(NC(=O)CCC(=O)O)cc1 | 20 | 4 | 3 | 8 | 4 | 8 | 18 | 12 | 0 | 18 | 38 | 0 | 0 | 0 | 0 | 16 | 4 | 7 | 6 | 0 |
| COc1cc(OC)cc(-c2cc3cnc(N)nc3nc2NC(=O)NC(C)(C)C)c1 | 13 | 0 | 0 | 0 | 0 | 0 | 0 | 0 | 0 | 13 | 32 | 0 | 0 | 0 | 0 | 0 | 0 | 0 | 8 | 0 |
| CCc1nc(-c2cccc(C)c2)c(-c2ccncc2)s1 | 0 | 0 | 0 | 12 | 0 | 0 | 0 | 0 | 0 | 0 | 0 | 0 | 0 | 17 | 0 | 0 | 0 | 0 | 11 | 0 |
| COc1ccc(Nc2nccc(N3CCC(NS(=O)(=O)c4ccc(NC(C)=O)cc4)C3)n2)cc1 (centres unmarked) [GSK1379729] | 14 | 28 | 8 | 3 | 0 | 30 | 11 | 15 | 0 | 0 | 13 | 2 | 11 | 21 | 15 | 49 | 1 | 0 | 0 | 0 |
| CC(C)(C)c1ccc(C(=O)Nc2cn3cc(-c4ccccc4)ccc3n2)cc1 | 0 | 0 | 0 | 0 | 0 | 11 | 22 | 0 | 0 | 2 | 7 | 0 | 33 | 5 | 0 | 12 | 0 | 0 | 19 | 0 |
| CCC(=O)c1c(-c2ccccc2)c2cc(Cl)ccc2c(=O)n1Cc1cc(S(C)(=O)=O)n(CC(N)=O)n1 | 0 | 8 | 0 | 7 | 0 | 15 | 0 | 0 | 0 | 0 | 0 | 0 | 0 | 0 | 0 | 0 | 0 | 0 | 0 | 6 |
| COc1cccc(-n2cnc3c(N)ncnc32)c1 [SKF-97416] | 4 | 63 | 0 | 8 | 33 | 10 | 22 | 29 | 35 | 22 | 31 | 33 | 0 | 0 | 0 | 0 | 1 | 0 | 13 | 37 |
| CCCNC(=O)Nc1ccc(Oc2ncnc3ccn(C)c23)cc1 | 47 | 0 | 4 | 30 | 22 | 0 | 0 | 31 | 15 | 0 | 6 | 7 | 0 | 0 | 0 | 7 | 0 | 6 | 6 | 0 |
| COc1cc2ncn(-c3cc(OCc4ccncc4Br)c(C(N)=O)s3)c2cc1OC [GW854278] | 87 | 0 | 7 | 4 | 0 | 2 | 0 | 65 | 20 | 1 | 17 | 11 | 0 | 0 | 20 | 0 | 0 | 8 | 37 | 0 |
| CCC(=O)c1c(-c2ccccc2)c2cc(Cl)ccc2c(=O)n1Cc1cc(S(C)(=O)=O)n(CC(F)F)n1 | 0 | 0 | 0 | 0 | 0 | 14 | 2 | 0 | 0 | 0 | 9 | 0 | 0 | 0 | 0 | 0 | 5 | 0 | 1 | 0 |
| COC(=O)c1c(-c2ccccc2)c2cc(C)ccc2c(=O)n1Cc1ccccc1 | 0 | 0 | 0 | 7 | 0 | 0 | 0 | 0 | 0 | 0 | 2 | 0 | 0 | 0 | 0 | 24 | 0 | 0 | 17 | 0 |

| SMILES | %Inh (LOK) [%] | %Inh (LRRK2) [%] | %Inh (LTK) [%] | %Inh (LYN) [%] | %Inh (LZK) [%] | %Inh (MAK) [%] | %Inh (MAP3K15) [%] | %Inh (MAP3K1) [%] | %Inh (MAP3K2) [%] | %Inh (MAP3K3) [%] | %Inh (MAP3K4) [%] | %Inh (MAP4K2) [%] | %Inh (MAP4K3) [%] | %Inh (MAP4K4) [%] | %Inh (MAP4K5) [%] | %Inh (MAPKAPK2) [%] | %Inh (MAPKAPK5) [%] | %Inh (MARK1) [%] | %Inh (MARK2) [%] | %Inh (MARK3) [%] |
| --- | --- | --- | --- | --- | --- | --- | --- | --- | --- | --- | --- | --- | --- | --- | --- | --- | --- | --- | --- | --- |
| Cc1cc(Nc2nc(-c3cccc(C)n3)nc3ccccc23)ccn1 [GW872411] | 0 | 0 | 0 | 0 | 0 | 0 | 0 | 0 | 0 | 0 | 0 | 0 | 12 | 0 | 0 | 0 | 0 | 21 | 13 | 22 |
| Cl.c1ccc(Cn2cnc3cc(Nc4ncnc5ccccc45)ccc32)cc1 [GW272142] | 0 | 0 | 0 | 0 | 22 | 0 | 0 | 5 | 0 | 0 | 0 | 0 | 0 | 0 | 0 | 15 | 0 | 0 | 0 | 0 |
| Cc1ccccc1COc1cc(-n2cnc3cc(Cl)ccc32)sc1C(N)=O [GW813349] | 46 | 82 | 9 | 33 | 0 | 0 | 1 | 32 | 5 | 11 | 20 | 0 | 0 | 12 | 20 | 0 | 0 | 0 | 0 | 14 |
| Nc1ncnc2c1ncn2-c1ccc(Cl)cc1 [AH2635] | 0 | 0 | 14 | 0 | 27 | 8 | 0 | 0 | 0 | 0 | 0 | 0 | 0 | 12 | 0 | 10 | 0 | 0 | 0 | 3 |
| Cc1ccc(Oc2ccc(Nc3ncnc4cc[nH]c34)cc2C)cn1 | 1 | 0 | 0 | 0 | 40 | 25 | 38 | 0 | 4 | 30 | 6 | 0 | 0 | 0 | 0 | 0 | 30 | 20 | 4 | 3 |
| COc1ccc(CNC(=O)NC2CCN(c3ccnc(Nc4ccc(F)cc4)n3)C2)cc1 (centres unmarked) [GSK1379706] | 0 | 23 | 15 | 0 | 71 | 30 | 12 | 2 | 0 | 0 | 0 | 0 | 0 | 3 | 2 | 24 | 2 | 0 | 0 | 4 |
| Cl.NS(=O)(=O)c1cccc(Nc2cc(-c3ccc(F)cc3)n[nH]2)c1 [GW824645] | 0 | 0 | 0 | 0 | 0 | 0 | 1 | 0 | 22 | 0 | 1 | 0 | 0 | 0 | 0 | 0 | 0 | 0 | 19 | 14 |
| Cn1c(=O)c(F)c(Nc2ccc(I)cc2F)c2c(=O)n(OC[C@H](O)CO)cnc21 | 2 | 0 | 20 | 14 | 0 | 0 | 0 | 0 | 0 | 4 | 27 | 0 | 0 | 0 | 5 | 0 | 0 | 0 | 0 | 7 |
| COc1ccc(-c2cc3c(C)nc(N)nc3n([C@H]3CC[C@H](O)CC3)c2=O)cn1 | 0 | 0 | 0 | 0 | 0 | 0 | 0 | 0 | 0 | 0 | 0 | 0 | 3 | 0 | 0 | 0 | 0 | 0 | 0 | 0 |
| CCc1ccc(-c2ccc3c(c2)-c2nn(C)cc2S(=O)(=O)N3C)cc1 | 2 | 0 | 0 | 0 | 0 | 0 | 0 | 0 | 0 | 0 | 1 | 0 | 0 | 19 | 22 | 0 | 0 | 24 | 0 | 0 |
| Cc1cccc(-c2cc(-c3c[nH]nc3-c3ccccn3)ccn2)c1 [GW679395] | 0 | 10 | 4 | 0 | 12 | 33 | 0 | 5 | 6 | 0 | 13 | 0 | 0 | 0 | 0 | 17 | 0 | 0 | 0 | 0 |
| CCC(=O)c1c(-c2ccccc2)c2cc(Cl)ccc2c(=O)n1Cc1cc(S(C)(=O)=O)n(CCC(C)(C)O)n1 | 16 | 6 | 6 | 18 | 13 | 2 | 43 | 3 | 21 | 37 | 14 | 0 | 0 | 0 | 18 | 23 | 20 | 0 | 15 | 18 |
| Cc1ccc(-c2ccc3c(ccc4sc5c(c43)NC[C@@H](C)N=C5N(C)C)n2)cn1 | 0 | 0 | 0 | 0 | 0 | 17 | 0 | 0 | 0 | 0 | 0 | 0 | 0 | 0 | 0 | 0 | 0 | 0 | 5 | 0 |
| Nc1n[nH]c2nnc(-c3ccccc3)c(-c3ccccc3)c12 [GW554060] | 0 | 41 | 0 | 100 | 3 | 26 | 0 | 25 | 3 | 0 | 0 | 0 | 0 | 0 | 0 | 22 | 0 | 0 | 0 | 0 |
| O=C1NC(=O)C(c2ccccc2)=C1Nc1cccc(O)c1 [SB-390534] | 23 | 0 | 1 | 0 | 0 | 26 | 17 | 0 | 4 | 49 | 24 | 26 | 0 | 1 | 0 | 27 | 20 | 3 | 9 | 22 |
